Screening data deposited in PubChem BioAssay by National Center for Advancing Translational Sciences (NCATS).
Coupling enz: coupling enzyme interference in Giardia aldolase counter-screen. activity change, negative = inhibition, % at 58.2 µM, hits read low. coupling enzyme system counterscreen, AmpLite Red fluorescence. hit rate 0.67% among 290,000; in the data active = activity change below about -30%
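Fluorescence at 525 nm excitation and 598 nm emission measured inhibition of the coupled detection system without aldolase. Compounds (at 57.5 uM final) were preincubated 10 min at room temperature with coupling enzyme reagent before a 20 min substrate/AmpLite Red step.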
Sfp inh: inhibitors of Bacillus subtilis Sfp phosphopantetheinyl transferase. Potency, µM, without a hit: largest response in the series, negative = inhibition, actives largely listed as inhibitors. AID 1490. Q9F4F7. hit rate 3.5% among 310,000. Biochemical Sfp PPTase activity, qHTS;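 note: the enzyme is Sfp with the accession as filed and its product quenches rhodamine fluorescence; potency is the fitted concentration of half-maximal effect; 0% = enzyme reaction without inhibitor and -100% = no enzyme wells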
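Buffer: 50 mM Hepes-Na pH 7.6, 10 mM MgCl2, 0.01% Nonidet P-40, 0.01% BSA. Enzyme 15 nM, pre-exposed to compound 15 min; substrates then added and fluorescence change tracked over 30 min.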
Tau fibril FP: tau fibrillization inhibition (FP). K18 P301L tau heparin fibrillization, Alexa594 FP, 6 h. hit rate 0.39% among 280,000. Potency, µM (top dose mostly 57.7 µM), for the others: at the top dose activity, negative = inhibition, usual class: inhibitors. P10636; note: potency is the fitted concentration of half-maximal effect; nearly all actives have a fitted effect of over 55% in size
Target sequence (P10636 561-689 P618L limits assumed): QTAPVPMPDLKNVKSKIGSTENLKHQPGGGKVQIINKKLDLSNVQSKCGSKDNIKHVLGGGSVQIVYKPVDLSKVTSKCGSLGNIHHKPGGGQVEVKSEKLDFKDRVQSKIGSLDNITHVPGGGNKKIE
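Quantitative HTS format: compounds meet 15 uM recombinant K18 P301L tau and Alexa 594-tau tracer in 100 mM sodium acetate pH 7; 20 uM heparin triggers fibrillization at 37 C over 6 hr; FP gives the signal.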
Tau fluor cs: counter-screen for tau fibril formation inhibitors | tau K18 P301L Alexa594 fluorescence, heparin fibrillization | Potency, µM (series often up to 57.7 µM), for inactives: top-dose activity change, negative = decrease | hit rate 0.93% among 280,000 | AID 1463; note: potency is the fitted concentration of half-maximal effect; nearly all actives have a fitted effect of over 55% in size
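Human K18 P301L tau (15 uM unlabeled plus 0.24 uM Alexa 594-labeled, final) in 100 mM sodium acetate pH 7 was mixed with compound and 20 uM heparin and incubated 6 hr at 37 C.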
Tau ThT inhib: inhibitors of human tau fibril formation, thioflavin T binding; P10636; AID 1460; hit rate 2.1% among 270,000; recombinant tau K18 P301L (four-repeat tau fragment), heparin-induced fibrillization, ThT fluorescence; Potency, µM (titrated, usually from 57.4 µM), for the others: at the top dose activity, negative = inhibition, actives largely listed as inhibitors; note: potency is the fitted concentration of half-maximal effect; nearly all actives have a fitted effect of over 55% in size
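K18 P301L tau (15 uM + 0.24 uM Alexa 594-tagged), heparin 20 uM, NaOAc pH 7, 6 h 37 C; ThT 30 uM, 1 h RT, ex 450/em 510 nm.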
Active calls of the source: *; ? = inconclusive; · = not tested or not shown; [ ] = dose if it differs, or a comment. Most compounds without a hit are left out; they make up all but 5.2% or so of the library. Unless noted, calls come from the whole dose curve; as a rule, active = well fitted curve in the direction sought with a large enough effect; inconclusive = small, poorly fitted or top-dose-only effect, or another doubt; inactive = no such curve, though single readings can be large; an effect the other way counts as inactive or inconclusive. Unless noted, % is set by controls: 0 for no effect and ±100 for the full control effect.

SMILES	Coupling enz	Sfp inh	Tau fibril FP	Tau fluor cs	Tau ThT inhib
COc1ccc(/C=N\N2CCN(Cc3ccccc3Cl)CC2)cc1	-1	79µM*	·	·	·
CC(C)C[C@@H](C(=O)N[C@@H](Cc1c[nH]c2ccccc12)C(N)=O)N1C[C@]2(CCCN2C(=O)[C@H](Cc2ccccc2)NC(=O)[C@H](Cc2ccccc2)NC(=O)[C@H](CCC(N)=O)NC(=O)[C@H](CCC(N)=O)NC(=O)[C@@H]2CCCN2C(=O)[C@H](CCCCN)NC(=O)[C@@H]2CCCN2C(=O)[C@@H](N)CCCNC(=N)N)CC1=O	0	-2%	·	·	·
Oc1cccc(-c2nc(-c3cccs3)c(-c3cccs3)[nH]2)c1	·	·	?	13µM*[quencher]	16µM*
COC(=O)COc1ccc(-c2ccc(F)cc2)cc1C=O	-1	-11%	0%	-8%	?
Nc1c(C(=O)NC2CCCC2)c2nc3ccccc3nc2n1N	0	32µM*	-4%	-24%	?
COc1cccc(C=NCCNC(=O)c2nonc2N)c1O	-4	45µM*	-3%	-6%	?
CC(=O)OCC(NC(=O)C(CCCCNC(=O)OCc1ccccc1)NC(=O)OC(C)(C)C)C1OC(n2ccc(=O)[nH]c2=O)C(OC(C)=O)C1OC(C)=O (centres undefined)	4	9%	·	·	·
CCOC(=O)c1ccccc1NC(=O)CSc1nc2cn(CC)nc2c(=O)n1Cc1ccc(Cl)cc1	·	·	0%	-10%	1%
COc1ccc(-c2nnc3sc(C4CCCCC4)nn23)cc1OC	-2	0%	4%	-12%	-22%
CCOc1cc(CNC(C)(C)CO)cc(Br)c1OCc1ccc(Cl)cc1Cl	-4	45µM*	1%	-23%	-10%
COc1ccc(S(=O)(=O)c2c(Nc3cccc(C)c3C)sc(C(=O)c3ccccc3)c2N)cc1	·	·	-14%	-5%	3%
Cc1ccc(NC(=O)c2ccc(COc3ccccc3Cl)o2)cc1	·	·	-8%	-20%	-12%
O=C(Nc1ccccc1Cl)C(Cl)C(=O)c1ccccc1 (centres undefined)	2	13%	0%	5%	-2%
Cc1cc(/C=N/n2cnnc2)c(C)n1-c1ccc(OCc2ccc(Cl)cc2Cl)cc1	8	35µM*	11%	-28%	?
O=C(Nc1ccc(N2CCOCC2)cc1)c1ccc2nc(-c3ccco3)c(-c3ccco3)nc2c1	-3	-8%	-6%	?	2.5µM*
Cc1nn(-c2ccccc2)c2nc(C3CC3)cc(C(=O)Nc3ccc(F)cc3)c12	·	·	-17%	-9%	14%
O=C(Nc1nnc(SCc2cc(=O)n3cc(Cl)ccc3n2)s1)c1cccc(F)c1	·	·	-9%	-8%	2%
O=C(NCc1ccccc1)c1ccc(CNS(=O)(=O)c2ccc(Br)cc2)cc1	·	·	-12%	-9%	2%
CCOc1ccc(OCC)c(Nc2ccc3cc(S(=O)(=O)N4CCCC4)ccc3n2)c1	·	·	?	?	-6%
COC(=O)CN1C(=O)N/C(=C/c2ccc(C)o2)C1=O	-11	22µM*	?	-10%	?
COCCCNC(=O)c1cccn2c(=O)c3cc4ccccc4cc3nc12	-25	-18%	-6%	-11%	14µM*
N#Cc1c(-c2ccccc2)[nH]c(=S)[nH]c1=O	6	50µM*	-1%	-6%	0%
Cc1ccc(COc2ccc(-c3nnco3)cc2)cc1	3	5%	·	·	·
Cn1c(=O)c([N+](=O)[O-])c(NCc2ccc3c(c2)OCO3)c2ccccc21	-3	50µM*	5%	-1%	-13%
COc1ccccc1OCC(=O)N/N=C/C=C/c1ccc([N+](=O)[O-])o1	0	0%	-4%	-21%	14µM*
SMILES	Coupling enz	Sfp inh	Tau fibril FP	Tau fluor cs	Tau ThT inhib
COCCN=C1Sc2nc3c(C)cccc3cc2CN1Cc1ccco1	-2	20µM*	-8%	-11%	?
COC/C=C/C1=CC2=CC(=O)C(C)(OC(=O)c3cnc4ccccc4n3)C(=O)C2=CN1Cc1ccc2c(c1)OCO2 (centres undefined)	-6	11%	-1%[11.6 µM]	-6%[11.6 µM]	?
COc1ccc(-n2c(=O)c3ccccc3n(CC(=O)Nc3cc(C)on3)c2=O)cc1OC	2	45µM*	2%	-2%	20%
COc1ccc([C@@H]2CC(=O)c3c(O)cc(O[C@@H]4O[C@H](CO)[C@@H](O)[C@H](O)[C@H]4O[C@@H]4O[C@@H](C)[C@H](O)[C@@H](O)[C@H]4O)cc3O2)cc1	0	-15%	·	·	·
CSc1oc(-c2ccco2)nc1S(=O)(=O)c1ccc(C)cc1	-5	-13%	·	·	·
Cc1ccc(-c2c(C3C4C=CCC(C)C4C(=O)N3Cc3ccccc3)ccc3ccccc23)cc1 (centres undefined)	-4	6%	·	·	·
Cc1ccc(NS(=O)(=O)c2cccs2)nc1	-3	9%	·	·	·
CCN1CCc2nc3sc(C(=O)Nc4cccnc4Cl)c(N)c3cc2C1	·	-20%	·	·	·
S=c1[nH]ncn1/N=C/c1cccs1	-3	-24%	1%	-12%	·
CCC1CN(C(=O)N2CCC(C(=O)NCCC3=CCCCC3)CC2)c2ccccc2O1 (centres undefined)	·	·	10%	?	7%
O=C1CS/C(=N/N=C/c2ccccc2)N1Cc1ccco1	2	?	0%	-17%	-20%
COc1ccccc1CNC(=O)CSc1ccc(C)cc1	-30*	11%	9%	-6%	6%
CCCCNC(=O)CCC(=O)Nc1ccc2nc(N3CCC(C)CC3)cc(C)c2c1	0	-1%	16%	-24%	-17%
O=C(CC1Oc2ccccc2NC1=O)NCc1ccccc1 (centres undefined)	0	7%	-16%	-10%	-18%
O=C(N/N=C/c1sc(N2CCCCC2)nc1-c1cccs1)C1CC1	-12	56µM*	2%	?	?
Clc1ccc(/C=N/N2CCN(Cc3ccccc3Cl)CC2)cc1	-1	-14%	10%	-16%	-18%
Cc1ccc(/C=C2\SC(=S)N(Cc3ccccc3)C2=O)o1	-16	?	?	?	16µM*
CCCCC(=Nc1ccc(N)cc1)C1=C(O)C(C(=O)OC)C(C)(C)CC1=O (centres undefined)	-40*	1%	25µM*	7.9µM*[quencher]	10µM*
CCOC(=O)C1=C(N)Oc2ccc(Br)cc2C1C(C#N)C(=O)OCC (centres undefined)	-3	-15%	0%	-5%	-10%
COc1ccccc1NC(=O)C1=C(C)Nc2nnnn2C1c1ccccc1OC (centres undefined)	3	11%	-2%	-4%	-11%
Cc1cc(C)c(NC(=O)Cc2csc(C)n2)c(Cl)c1	·	·	-3%	-4%	-5%
CN(C)c1ccc(N/C=C/C(=O)C(C)(C)C)cc1	-29	50µM*	?	?	16µM*
Nn1cnnc1N/N=C/c1cccc(Cl)c1Cl	-1	?	·	·	·
Cc1nc2ccc(NC(=S)NCCCO)cc2nc1C	-30*	56µM*	?	-24%	?
COc1ccc(NC(=O)CN2CCCN(Cc3ccc(Cl)cc3)S2(=O)=O)cc1Cl	·	·	?	?	-12%
Cc1cc(NC(=O)CSc2nc3c([nH]c4ccccc43)c(=O)n2-c2ccccc2)no1	·	·	?	-15%	11%
NS(=O)(=O)c1ccc(NC(=S)Nc2ccc(S(=O)(=O)N3CCCC3)cc2)cc1	1	50µM*	?	?	-13%
CN(CCOc1ccccc1)CC(=O)Nc1ccc(S(=O)(=O)N2CCCC2)cc1	2	56µM*	7%	-19%	-10%
Cc1ccc(S(=O)(=O)N(C)CC(=O)Nc2nc3ccccc3s2)cc1	1	10%	6%	-22%	-13%
CC(C)n1cnc2c(=S)nc[nH]c21	-1	8.9µM*	2%	-10%	-10%
